According to article PMC7819943, “Rice protein-binding microarrays: a tool to detect cis-acting elements near promoter regions in rice”:
Whole data set: some 35,000 sequences, median “fluorescence intensity (a.u.)” near 10,000, cut for the highest 2% near 52,000. The list comes from a sample in which the highest values are over-represented; it also holds similar and randomly drawn sequences.

Biological target: T1, OsWOX13 (Oryza sativa, UniProt Q5QMM3 1-267)
T1 sequence: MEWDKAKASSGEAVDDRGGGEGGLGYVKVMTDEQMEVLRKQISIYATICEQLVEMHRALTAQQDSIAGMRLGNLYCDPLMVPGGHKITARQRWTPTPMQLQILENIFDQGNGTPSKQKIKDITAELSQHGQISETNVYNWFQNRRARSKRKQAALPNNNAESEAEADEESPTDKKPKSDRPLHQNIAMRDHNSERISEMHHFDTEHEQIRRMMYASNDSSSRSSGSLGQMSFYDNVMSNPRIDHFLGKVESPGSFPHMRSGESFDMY
Test: protein-binding microarray (RPBM); PBS, 2% BSA, 51.3 ng/ul salmon testes DNA, 50 uM zinc acetate, 200 nM TF, 25 C, 1 h; high values mean tight binding
Conditions: protein: recombinant; tags: N-terminal polyhistidine and DsRed monomer fusion (pET32a); label: CyDye5-dUTP incorporated in the synthesized complementary strand; 3' TTTTT single-stranded linker to array surface; dsDNA, one strand shown
Procedure, shortened: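 Per-feature fluorescence intensity (arbitrary units), read on an Axon 4000B scanner, is the binding signal. Transcription factors carrying an N-terminal polyhistidine tag and DsRed fusion were expressed in E. coli BL21-CodonPlus and purified on Ni–NTA. A custom Agilent array, made double-stranded by primer extension with Cy5-dUTP and blocked with 2% BSA, was incubated with 200 nM protein in PBS, 2% BSA, salmon testes DNA and 50 µM zinc acetate at 25 °C for 1 h and then washed.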

| Sequence | binding signal |
| --- | --- |
| AAAATTGAAAGTTTGATTGAAATTAGAACGATGTGACGAACGGAGTCACCTAGTGCAG | 35500 fluorescence intensity (a.u.) |
| ATCTAATCTTGAATTAAACTCACTATCAATTCCCACCATCCGGAGTCACCTAGTGCAG | 4380 fluorescence intensity (a.u.) |
| TTAGATTGGTTATAGATGAATTGGAGCTAGTAGTGGGTTGCGGAGTCACCTAGTGCAG | 56200 fluorescence intensity (a.u.) |
| TCTGATTGAACGAGTTTACAGATTGAGAAAGCACGCGTCACGGAGTCACCTAGTGCAG | 53800 fluorescence intensity (a.u.) |
| GAGTTGATTTGCGTTGTCTCTCCGTCTCTTTCTTATTAATCGGAGTCACCTAGTGCAG | 20800 fluorescence intensity (a.u.) |
| ATGAAATCAAGGTTTTGCAAATTGAAATCCATGTTTTGGTCGGAGTCACCTAGTGCAG | 8140 fluorescence intensity (a.u.) |
| AATTTAATCTTTAATTAATTTATTTCTCGCCTCTCTTAACCGGAGTCACCTAGTGCAG | 4610 fluorescence intensity (a.u.) |
| TGATCTAATCAATGACAGCGACTTGGTTCCATGTTCTTCCCGGAGTCACCTAGTGCAG | 12300 fluorescence intensity (a.u.) |
| ATTGGCTATTAGATTGGCTATAGATGAATTAGAGTTAGTACGGAGTCACCTAGTGCAG | 15400 fluorescence intensity (a.u.) |
| AACTAATTAATTTATTGGCAGGCACTGGCCTACCAAACCTCGGAGTCACCTAGTGCAG | 53100 fluorescence intensity (a.u.) |
| ATACTGCTGTAACATTTGATTGGATTGAAAGGATATCGCTCGGAGTCACCTAGTGCAG | 20500 fluorescence intensity (a.u.) |
| TCATCTAATTAATTGGCAAGGTGATATGCGTCCCTGAAAACGGAGTCACCTAGTGCAG | 39500 fluorescence intensity (a.u.) |
| TTGCTGATTGAAGCTGATACTGTCGTGAAATGAACCATGTCGGAGTCACCTAGTGCAG | 38200 fluorescence intensity (a.u.) |
| TGTTATTTCAATCTCAGGATTGAGTGCAAGCAATCTGTTTCGGAGTCACCTAGTGCAG | 4210 fluorescence intensity (a.u.) |
| AATTAAATTTTAACTATTAATATTATATTTTATAAATATTCGGAGTCACCTAGTGCAG | 6480 fluorescence intensity (a.u.) |
| ACAGACATAAATACGATTGATTAAGTAGTAGCCTAGCTAACGGAGTCACCTAGTGCAG | 14600 fluorescence intensity (a.u.) |
| GCCAACCTTATAGCTAATTATTATATATATTGACTTTAAGCGGAGTCACCTAGTGCAG | 4860 fluorescence intensity (a.u.) |
| AGCAAATTTAAATTTGATAGTATAGAATTGGTTCTGAGGTCGGAGTCACCTAGTGCAG | 52400 fluorescence intensity (a.u.) |
| CTTGATTTATTATTTACCATGTTAGAAATGTTTATTTATACGGAGTCACCTAGTGCAG | 29600 fluorescence intensity (a.u.) |
| CATTCTAATTAGCAATGGTCACCACGAATGATTAATGTAGCGGAGTCACCTAGTGCAG | 28200 fluorescence intensity (a.u.) |
| TACATACAAGTTACAGTGTAATTACACTACGATTGTACTACGGAGTCACCTAGTGCAG | 3630 fluorescence intensity (a.u.) |

| Sequence | binding signal |
| --- | --- |
| CAGAATTGAGAGTTCACATATCCTCAGTGGTCAGAGTTCACGGAGTCACCTAGTGCAG | 6100 fluorescence intensity (a.u.) |
| GGTCGCCGGATCGCGGGAGGGAGGGAGGGAGGGAGGGAGGCGGAGTCACCTAGTGCAG | 7230 fluorescence intensity (a.u.) |
| TAAAATTAAGCTCCAAATAAACTATATAAAATTATGTATTCGGAGTCACCTAGTGCAG | 4090 fluorescence intensity (a.u.) |
| CAGCCGGATTGATTGCGTAGCTGTGTGCAAGGCTGGGCGACGGAGTCACCTAGTGCAG | 35900 fluorescence intensity (a.u.) |
| TGTTAATTATGCCCTCGGTCCAATTGTGATATTCTGTTGACGGAGTCACCTAGTGCAG | 38300 fluorescence intensity (a.u.) |
| AATTTAATTAATTATGACTTCAGCTTGGTAGGTTCAGTTGCGGAGTCACCTAGTGCAG | 53000 fluorescence intensity (a.u.) |
| AAAACCATCATCAATCAGCCGATCCTGATGTTGTCCCTGCCGGAGTCACCTAGTGCAG | 25100 fluorescence intensity (a.u.) |
| GGTAGAAATAAGGATTGATTGAGATTCACCTACCTTTTCTCGGAGTCACCTAGTGCAG | 37500 fluorescence intensity (a.u.) |
| TGGAAATTGATGGAGGATGATCTGCAATTAGAAAGAAGAACGGAGTCACCTAGTGCAG | 29700 fluorescence intensity (a.u.) |
| GAATCTTGAAATTGAGCTGATTAATTTTCTTCTTGTTGAGCGGAGTCACCTAGTGCAG | 11800 fluorescence intensity (a.u.) |
| ATAAATTAATCCAGGCGTGATCTCCCGGCGCCCGCACGCGCGGAGTCACCTAGTGCAG | 7300 fluorescence intensity (a.u.) |
| ATGGTTTGACTTGGATAAACTGGATTCTTAACTCAAACCTCGGAGTCACCTAGTGCAG | 3410 fluorescence intensity (a.u.) |
| TTGGAAGTTTGATTGAAATTGGAACGATGTGACGGGAAAGCGGAGTCACCTAGTGCAG | 23300 fluorescence intensity (a.u.) |
| TTTGATTGAGATTGATAATAACCTGCTGTAACTTAGCGAACGGAGTCACCTAGTGCAG | 61100 fluorescence intensity (a.u.) |
| CACTTAACTTAATTAGTTAATTATTGCTCTATTTTCTCTGCGGAGTCACCTAGTGCAG | 60500 fluorescence intensity (a.u.) |
| AGACTTAATTGTAACTGTGTACTACTACGAGCTTAATCAGCGGAGTCACCTAGTGCAG | 28400 fluorescence intensity (a.u.) |
| TTCGTGATTTATATAAAACATTCCCATGTTGAAACCCTAACGGAGTCACCTAGTGCAG | 15400 fluorescence intensity (a.u.) |
| TGATAAATTTGATGTTTATATGTTAAATTATAGTAGTTTGCGGAGTCACCTAGTGCAG | 17600 fluorescence intensity (a.u.) |
| TTTCTAATTTCTTTCAGCATCGTATTAATGTCGATATTAACGGAGTCACCTAGTGCAG | 3250 fluorescence intensity (a.u.) |
| AGTAATAAATTGATTGTATGTTATCTGGTGGTCTGAAACTCGGAGTCACCTAGTGCAG | 57400 fluorescence intensity (a.u.) |
| AGGTTGATTAACTGTTTCATGAATTTGGTATGTTTGCAGTCGGAGTCACCTAGTGCAG | 53300 fluorescence intensity (a.u.) |
